{"source": "PubChem BioAssay (NCATS)", "note": "Results filed as inconclusive are left out. The source made the active and inactive calls. Calls follow the shape of the dose curve; as a rule, active = well fitted inhibition curve with a large enough effect; inconclusive = small, poorly fitted or top-dose-only effect; inactive = no such curve, though single readings can be large or run the other way. Positions of bridges follow the written chain, without caps; N, C: chain ends. Non-standard residues stand in square brackets, D forms with d. Residues, ends and D or L forms follow the SMILES beside them. *: point of attachment. X1 = CCC(C)C(N)C1=NC(C(=O)*)CS1; dOrn = NCCC[C@@H](N)C(=O)O", "data": [{"assay": "BET inhibitor-based combinations targeting novel dependencies in MECOM-rearranged (r) AML: SET-2 cell line (AID 2202231); also: nearly all actives have a fitted effect of over 35% in size; also: potency is read from the fitted curve at half-maximal effect;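 as to viability: plate controls were DMSO treated cells for no effect and wells without cells for full effect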", "details": "SET-2 AML cells viability, CellTiter-Glo luminescence, 48 h; viability: active compounds read low, series mostly up to about 46 µM", "in_short": "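Luminescent ATP readout (CellTiter-Glo) after 48 hr drug exposure gives viability. Curves span 11 concentrations and are normalized to DMSO and empty wells. Activity is reported as area under the curve and its Z-transform within each cell line.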", "values": [{"smiles": "COc1cccc2cc(-c3nc(C4CCC(C(=O)O)CC4)n4ncnc(N)c34)[nH]c12", "note": "(configuration not stated)", "Potency": "2.95 µM (active)"}, {"smiles": "CC1(C)CC(=O)c2c(C(F)(F)F)nn(-c3ccc(C(N)=O)c(NC4CCC(OC(=O)CN)CC4)c3)c2C1", "note": "(configuration not stated)", "Potency": "0.263 µM (active)"}, {"smiles": "COC(=O)N1CCN(Cc2cccc(NC(=O)Nc3ccc(C)nc3)c2F)CC1", "viability": "104% (inactive)"}, {"smiles": "O=C(O)c1cnn(-c2nc3cc(OC(F)(F)F)c(Cl)cc3[nH]2)c1", "viability": "119% (inactive)"}, {"smiles": "CCC(C)C(N)C1=NC(C(=O)N[C@@H](CC(C)C)C(=O)N[C@H](CCC(=O)O)C(=O)N[C@H](C(=O)N[C@H]2CCCCNC(=O)[C@H](CC(N)=O)NC(=O)[C@@H](CC(=O)O)NC(=O)[C@H](Cc3cnc[nH]3)NC(=O)[C@@H](Cc3ccccc3)NC(=O)[C@H]([C@@H](C)CC)NC(=O)[C@@H](CCCN)NC2=O)[C@@H](C)CC)CS1", "note": "(some centres not stated) (X1-L[dE]IK[dOrn]I[dF]H[dD]N; lactam 4-C)", "viability": "117% (inactive)"}, {"smiles": "Nc1ccccc1NC(=O)c1ccc(CNC(=O)OCc2cccnc2)cc1", "Potency": "2.09 µM (active)"}, {"smiles": "CC(C)C[C@H](NC(=O)[C@@H](NC(=O)c1cccc(-c2ccccc2)n1)[C@@H](C)O)B(O)O", "Potency": "0.0723 µM (active)"}]}]}
